SARS PLP yeast: SARS-CoV PLP inhibition in yeast; S. cerevisiae expressing SARS-CoV PLpro, growth rescue; Potency, µM (doses to about 32.9 µM), for the others: top-dose activity, positive = growth rescue, most hits filed as activators; hit rate 0.19% among 330,000; calls by dose curve; further: 0% is about no effect; nearly all actives have a fitted effect of over 55% in size
NS1 function inh: inhibitors of influenza NS1 protein function | Potency, µM (doses to about 46.1 µM), inactives show at the top dose activity, positive = more growth | hit rate 0.4% among 270,000 | AID 2326; calls by dose curve; further: actives are rising curves; nearly all actives have a fitted effect of over 50% in size
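Growth recovery, yeast-based: influenza A NS1 expressed in S. cerevisiae causes slow growth, and suppressors are detected by OD600. The parent strain without NS1 is used as positive control.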
Pf growth 48h: P. falciparum growth inhibition at 48 hours (one generation); hit rate 5.9% among 310,000; P. falciparum luciferase growth in erythrocytes, 48 h; Potency, µM (highest dose often 28.7 µM), for the others: at the highest dose activity change, negative = inhibition, most hits filed as inhibitors; further: on the % scale 0 is the no-effect control and ±100 the full control effect
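Read-out is firefly luciferase luminescence from an integrated reporter in P. falciparum, so falling signal marks reduced parasite growth. Infected erythrocytes were at 2% hematocrit and 0.1% parasitemia (final) in Albumax-supplemented RPMI 1640.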
AMA1-RON2 inh: inhibitors of Plasmodium falciparum AMA1-RON2 interaction. AlphaScreen AMA1-biotinylated RON2 peptide binding. hit rate 0.2% among 360,000. Potency, µM (highest dose often 58.2 µM), for the others: at the top dose activity change, negative = inhibition, usual class: inhibitors;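 further: 0% = vehicle wells and -100% = peptide control; nearly all actives have a fitted effect of over 45% in size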
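AMA1 (3D7) with his tag at 25 nM final met compounds first, then biotinylated RON2 peptide at 25 nM; detection used donor plus acceptor beads, 10 µg/mL apiece, read by AlphaScreen after 30 min at room temperature.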
HCV inhibitor: HCV inhibition; Huh7.5.1 HCVcc-Cre infection, luciferase reporter, 44 h; Potency, µM (doses to about 41.8 µM), for the others: top-dose activity change, negative = inhibition, hits mostly inhibitors; hit rate 3.4% among 340,000; AID 651820; further: on the % scale 0 is the no-effect control and ±100 the full control effect
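Whole-lifecycle infectious HCVcc-Cre system; cells 1,000/well, compound then virus (~0.5 moi) added 4 h after plating, 44 h culture. Luciferase read 15 sec following 15 min substrate incubation, room temp.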
Pf growth 96h: P. falciparum growth inhibition at 96 hour, primary screen for plastid delayed-death inhibitors; P. falciparum luciferase reporter growth, 96 h; Potency, µM (highest dose often 28.7 µM), inactives show top-dose activity change, negative = inhibition, hits mostly inhibitors; hit rate 6.9% among 320,000; AID 504834; further: on the % scale 0 is the no-effect control and ±100 the full control effect
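Two-generation exposure (96 h) targets delayed-death phenotype. Reporter parasites carrying integrated firefly luciferase, in red cells at 2% hematocrit and 0.05% parasitemia final, kept at 37 C, 5% CO2; luminescence loss indicates inhibition.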
Starred values were filed as active, the others as inactive; ? = inconclusive; / = no result given; [ ] = dose if it differs, or a comment. Rows were chosen to be rich in hits. Some 12% of all compounds tested hit in one or more screens of this group. Unless noted, the call rests on the fitted dose curve; in most records, active means well fitted curve in the direction sought with a large enough effect; inconclusive means small, poorly fitted or top-dose-only effect, or another doubt; inactive means no such curve, though single readings can be large; an effect the other way counts as inactive or inconclusive. Potency means the concentration at half of the fitted maximal effect.

SMILES	SARS PLP yeast	NS1 function inh	Pf growth 48h	AMA1-RON2 inh	HCV inhibitor	Pf growth 96h
CC(C)C[C@@H](C(=O)N[C@@H](C(=O)O)c1ccccc1)N1C(=O)N2CCc3c([nH]c4ccccc34)[C@@]2(C)C1=O	2%	?	?	-10%	10%	?
Cc1cccc(C(=O)OCC(=O)N(CC(C)C)c2c(N)n(Cc3ccccc3)c(=O)[nH]c2=O)c1O	5%	/	-3%	3%	11%	11%
CC(=O)Nc1ccc(N=Nc2ccccc2)cc1[N+](=O)[O-]	/	/	/	?	-24%	/
Cc1ccccc1CN(C)C1CCN(C)CC1	1%	0%	5%	-2%	-13%	?
Cc1ccc(S(=O)(=O)N2CCN(CC(=O)NC3CCCc4ccccc43)CC2)cc1C (stereo unspecified)	-4%	-51%	?	-7%	32µM*	/
COC(=O)c1nc(Cl)c(Cl)c(N)c1Cl	3%	/	10µM*	-3%	17%	25%
Oc1c(CN2CCOCC2)cc(CN2CCOCC2)c(O)c1CN1CCOCC1	/	/	/	0%	6%	/
O=C(COc1ccc2ccccc2c1)N1c2ccccc2Sc2ccccc21	-8%	12%	?	3%	-5%	13µM*
Cc1ncc(CN=Cc2ccc(Cl)cc2)c(N)n1	1%	-1%	-4%	-2%	23%	57%
Cc1ccc(N2CC(O)(c3cccs3)[N+]3=C2CCCC3)cc1 (stereo unspecified)	1%	/	?	3%	-2%	5.2µM*
c1ccc(-n2ncc3c(NCCN4CCOCC4)ncnc32)cc1	6%	8%	85%	4%	-1%	12µM*
Cc1ccc(C)c(S(=O)(=O)N2CCN(C(=O)CCC(=O)c3cc(C)sc3C)CC2)c1	0%	/	?	-13%	?	?
COc1ccc(-c2cc3nc4c(c(N5CCC6(CC5)OCCO6)n3n2)CCC4)cc1	-2%	3%	?	-7%	?	256%
N#Cc1cnc(NN)nc1	2%	/	10µM*	-4%	10%	?
CCOC(=O)N1CCN(C(=O)c2cccc(N3C(=O)NC4CC3(C)Oc3ccccc34)c2)CC1 (stereo unspecified)	-3%	12%	-15%	-10%	19%	1.9µM*
COc1cccc(-c2nc(C(=O)NCC3CCCO3)cc3c2[nH]c2ccccc23)c1 (stereo unspecified)	-30%	-55%	?	-4%	11µM*	8.3µM*
Cc1ccccc1OCC(=O)OCC(=O)Nc1cc(S(=O)(=O)N2CCCCC2)ccc1Cl	1%	/	-19%	-4%	-10%[8.37 µM]	10%
CC(=O)c1cnc(Oc2cc(Cl)ccc2Cl)nc1C	0%	6%	-5%	6%	6%	11%
CC(C)(C)OC(=O)NCCCC[C@H](NC(=O)c1[nH]cnc1C(=O)N[C@@H](Cc1ccccc1)C(=O)OC(C)(C)C)C(=O)OC(C)(C)C	0%	?	2.9µM*	108%	-13%[8.37 µM]	3.7µM*
C=CCC1(CC=C)CCCN1C(=O)Cn1nnnc1CN(C)C(C)C	11%	-15%	15%	13%	17%	?
COc1ccccc1NC(=O)N(Cc1ccccc1)c1ccccn1	-6%	1%	12µM*	12%	2%	?
O=C(c1cc(C2CC2)nn1-c1ccccc1)N1CCN(c2ccc(O)cc2)CC1	0%	/	10µM*	?	?	?
CCCCNC(=O)c1onc(CSc2ccccc2)c1C(=O)NCCCC	1%	/	?	15%	-29%	12µM*
COc1ccc(-c2ccc3oc(-c4ccc(OC)cc4)c(-c4cc(OC)c(OC)c(OC)c4)c3c2)cc1	/	/	/	4%	13%	/
CC1(C)Cc2c(cnn2-c2ccc(F)cc2)C(NC(=O)c2ccc(=O)oc2)C1 (stereo unspecified)	3%	14%	?	-2%	/	?
SMILES	SARS PLP yeast	NS1 function inh	Pf growth 48h	AMA1-RON2 inh	HCV inhibitor	Pf growth 96h
O=C(Nc1sc2c(c1C(=O)NCc1cccnc1)CCCC2)c1ccco1	-5%	-76%	?	12%	7.9µM*	?
COc1ccc(CN2CC(=O)N(c3ccc(C)cc3C)C2=S)cc1OC	1%	/	?	-2%	-15%	?
O=C(c1cc2nc(-c3ccccc3)cc(C(F)(F)F)n2n1)N1CCN2CCCC2C1 (stereo unspecified)	-6%	13%	?	3%	8.9µM*	?
CCc1cc(Cn2nc(-c3ccccc3)cc2C(=O)NCc2cccc(C(F)(F)F)c2)on1	0%	/	?	7%	?	?
Cc1ccc(-c2[nH]ncc2/C=C(\C#N)C(=O)NC2CCCCC2)cc1	-13%	14%	?	-4%	?	?
OCC1OCOC2C(CO)OCOC12 (stereo unspecified)	/	/	/	-4%	17%	/
CCCCn1ccnc1C(=O)c1cccc(S(=O)(=O)N2CC(C)CC(C)C2)c1 (stereo unspecified)	8%	0%	/	9%	-25%	?
CC(C)CCN(C(=S)Nc1cccc(F)c1)C1CCN(C(C)C)CC1	0%	/	?	4%	11µM*	60%
CCOc1ccc(NC(=O)N2CCN(Cc3ccc4c(c3)OCO4)CC2)cc1	-1%	8%	-26%	-14%	-6%	18%
CN1CCN(C(=O)CCN2C(=O)/C(=C\c3ccc(Cl)cc3Cl)SC2=S)CC1	-2%	-1%	10µM*	-28%	0%	3.3µM*
CCOC(=O)c1oc2nc3c(cc2c1N)COC(C)(C)C3	-1%	3%	19%	-2%	-29%	1%[5.75 µM]
CCOC(=O)NC1Cc2ccccc2C1Sc1ccccn1 (stereo unspecified)	3%	-3%	/	-8%	1%	-19%
COc1ccccc1N(C)S(=O)(=O)c1ccc(C(=O)NCC(c2ccco2)N2CCCCC2)cc1 (stereo unspecified)	/	/	/	-9%	22µM*	/
O=[N+]([O-])c1ccc(Sc2ncc3ccccn23)nc1	-1%	-6%	?	-1%	-3%	9.3µM*
CC(C)c1ccc(S(=O)(=O)/N=C2/C=CC(=O)c3ccccc32)cc1	-6%	/	8.3µM*	/	/	58%
O=C(/C=C/c1c[nH]c2ccccc12)c1cccc2ccccc12	-65%	-6%	4%	-9%	?	9.3µM*
Cc1cc(Cl)ccc1NC(=O)CCC(=O)N/N=C/c1cc([N+](=O)[O-])ccc1O	0%	/	?	122%	1%	?
COc1cc(S(=O)(=O)N2CCOCC2)ccc1NC(=O)COC(=O)CC12CC3CC(CC(C3)C1)C2	-7%	?	/	25%	?	8.3µM*
CCOC(=S)SCC(=O)Nc1nc(-c2ccc(Br)cc2)cs1	21%	-3%	-95%	-10%	?	3.3µM*
COc1ccc2c(c1)oc(=O)c1c3ccccc3[nH]c21	-2%	-3%	?	-5%	3.5µM*	?
Clc1ccc(CN2CCN(c3ncccn3)CC2)c(Cl)c1	5%	-19%	-3%	16µM*	-8%	7%

Compound activity (PubChem)
